# Compounds with a hit are over-represented: about 3.2% of the library has one in this group of screens.
# DENV2 CPE: inhibitors of DENV2 cytopathic effect, primary screen, cell-based, plate reader, single concentration; DENV2-infected cells, cytopathic effect rescue; CPE inhibition, % at 9.99 µM; 350,000 compounds, 1.7% hits; AID 651640, 2012; in the data active = CPE inhibition above about 20%, passing the limit was not always enough; inconclusive = no clear call, values can overlap the other calls; tested in BHK-21 cells;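 also: 0% = median of neutral control wells and 100% = median of positive control wells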
# PGC1a acetyl inh: inhibitors of PGC1a acetylation signal, primary screen, cell-based, U2OS, AlphaScreen, inhibitor mode | 350,000 compounds, 0.17% hits | inhibition, % at 15.6 µM | AlphaScreen anti-acetyl-lysine; with virally co-expressed GCN5 acetyltransferase;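 active = every replicate shows inhibition of at least 40%; inconclusive = mean inhibition at least 40% but some replicate below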;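 also: 0% = neutral control wells and 100% = positive control wells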
# ERAP1 inh: human ERAP1 aminopeptidase inhibitors, primary screen, biochemical, single point, plate reader | 340,000 compounds, 0.15% hits | inhibition, % at 10.7 µM | AID 652197, 2013 | Endoplasmic reticulum aminopeptidase 1 (Homo sapiens), Q9NZ08 | recombinant ERAP1, Leu-AMC fluorescence, 60 min;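 active = mean replicate inhibition of at least 30%, or all replicates individually reaching that 30% level; inactive = mean below 30% and not every replicate reaching it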;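 also: 0% = neutral control wells and 100% = L-leucinethiol positive control wells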
# Target sequence (Q9NZ08 whole entry, looked up): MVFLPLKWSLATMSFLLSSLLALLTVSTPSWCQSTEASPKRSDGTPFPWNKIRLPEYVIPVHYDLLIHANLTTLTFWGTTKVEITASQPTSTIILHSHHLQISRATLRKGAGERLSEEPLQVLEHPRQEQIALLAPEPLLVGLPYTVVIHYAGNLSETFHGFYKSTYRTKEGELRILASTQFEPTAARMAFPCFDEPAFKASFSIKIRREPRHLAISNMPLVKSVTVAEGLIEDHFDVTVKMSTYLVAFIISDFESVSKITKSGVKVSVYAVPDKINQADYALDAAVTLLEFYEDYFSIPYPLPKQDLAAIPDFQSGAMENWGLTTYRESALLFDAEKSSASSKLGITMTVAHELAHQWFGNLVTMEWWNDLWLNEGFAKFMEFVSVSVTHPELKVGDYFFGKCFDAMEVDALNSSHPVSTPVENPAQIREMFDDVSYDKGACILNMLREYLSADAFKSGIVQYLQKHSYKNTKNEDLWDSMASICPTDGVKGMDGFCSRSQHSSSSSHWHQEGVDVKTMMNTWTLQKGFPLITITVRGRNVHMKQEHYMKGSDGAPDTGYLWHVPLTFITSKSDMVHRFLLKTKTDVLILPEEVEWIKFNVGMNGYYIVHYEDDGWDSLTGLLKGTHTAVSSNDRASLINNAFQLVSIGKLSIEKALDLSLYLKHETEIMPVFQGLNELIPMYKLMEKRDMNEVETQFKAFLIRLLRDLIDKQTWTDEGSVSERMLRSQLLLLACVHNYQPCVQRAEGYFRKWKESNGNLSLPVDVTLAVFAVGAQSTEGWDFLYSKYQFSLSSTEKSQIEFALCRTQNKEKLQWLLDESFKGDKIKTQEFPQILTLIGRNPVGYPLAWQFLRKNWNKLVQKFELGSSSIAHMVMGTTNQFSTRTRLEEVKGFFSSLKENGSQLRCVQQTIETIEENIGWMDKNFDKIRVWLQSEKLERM
# GSIS activator: GLuc luminescence reporter in INS-1E cells, primary screen for activators of glucose-dependent secretion of insulin; INS-1E GLuc reporter insulin secretion, 2-3 h; AID 743287, 2014; 370,000 compounds, 0.61% hits; activation, % at 16.6 µM;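 active = lowest replicate activation of at least 40%, so every replicate reaches that level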;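 also: 0% = median of neutral control wells and 100% = median of IBMX positive control wells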
# CaV13 FRET inh: Disruptors of the CACNA1D IQ motif to Ca2+-dependent inactivation inhibitor domain association, primary screening, Förster resonance energy transfer in intact living … | HEK cells, CFP/YFP FRET ICDI-IQ, plate reader, 10 min; percent FRET-ratio fall versus neutral wells | inhibition, % at 12.3 µM | 340,000 compounds, 0.098% hits;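 active = mean replicate inhibition of at least 30% and at least 1% of replicates passing that level; inconclusive = only one of the two criteria is met; inactive = neither criterion is met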;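 also: 0% = median of the neutral control wells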
# rRNA inh HTS: reduced GFP signal of wild-type E. coli, primary screen, bacterial rRNA inhibitor project, GFP/RFP fluorescence, OD600, single point; E. coli WT GFP vs humanized-ribosome RFP mutants, 24 h; active compounds read low; DMSO median 0, no signal -100; GFP signal change (wild-type ribosome), % (concentration not given with the values); 350,000 compounds, 1.6% hits;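 active = significant combined selectivity score with lowered wild-type GFP, culture density cut under 30%, mutant RFP and density less affected; inactive = any of these conditions unmet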
# The depositor's hits bear a star; ? = inconclusive; nt = not tested or not shown.
SMILES,DENV2 CPE,PGC1a acetyl inh,ERAP1 inh,GSIS activator,CaV13 FRET inh,rRNA inh HTS
COc1ccc(C(=O)NCC(=O)OCC(=O)NC2CCCCCC2)cc1OC,?,4.4,-4.8,64.7*,-1.5,7.0
COc1ccc(-c2cnc3c(NC(C)=O)cc(-c4ccccc4OC)cn23)cc1OC,30.1*,-16.5,8.3,1.3,-3.8,-7.1
COc1cccc(NC(=O)C[C@H]2CC[C@@H]3[C@@H](COc4ccc(NC(=O)C5CCCCC5)cc4C(=O)N3C)O2)c1,32.9*,-0.4,0.0,6.8,nt,-6.3
CO[C@H]1CN(C)C(=O)c2ccc(NC(=O)c3ccccc3)cc2OC[C@H](C)NC[C@@H]1C,39.2*,-0.8,-1.9,21.1,nt,1.8
C[C@H]1CN([C@@H](C)CO)C(=O)c2cc(NC(=O)Nc3ccccc3)ccc2O[C@@H]1CN(C)CC1CCCCC1,7.3,1.6,1.6,-14.5,nt,1.7
COc1ccc(/C=C/C(=O)Nc2ccccc2C(=O)NCC(c2ccc(OC)cc2)N(C)C)cc1 (stereo not given),0.9,nt,-2.0,-6.8,-7.8,-8.6
CC1=C(C(=O)OCc2ccccc2)C(c2ccc(Br)cc2)NC(=O)N1CCCC(=O)O (stereo not given),?,nt,0.6,1.4,-11.1,1.4
Cc1c(NC(=S)N/C(=N/S(=O)(=O)c2ccc(Cl)cc2)c2ccccc2)c(=O)n(-c2ccccc2)n1C,-1.4,17.5,4.4,nt,-5.7,-0.9
CCOc1ccc(NC(=O)c2nn(C)c(C(=O)Nc3ccc(OCC)cc3)c2[N+](=O)[O-])cc1,34.3*,-12.4,-1.0,28.0,-20.3,-1.6
COc1cccc(S(=O)(=O)N[C@@H]2CC[C@H](CCNC(=O)Cc3ccncc3)O[C@H]2CO)c1,-8.6,1.3,3.5,13.0,nt,1.9
CC(C)(C)c1ccc(C(=O)OCC(=O)Nc2sc3c(c2C#N)CCC3)cc1,98.9*,nt,1.5,-7.6,-4.7,8.7
COC(=O)c1cc(C(=O)c2c(C)cc3ccccn23)cc([N+](=O)[O-])c1,-2.5,5.5,0.3,4.0,-3.0,-21.6*
Cc1cccc(OCC(=O)NCC(=O)N/N=C/c2ccc(O)cc2O)c1,nt,3.4,-0.5,15.0,-2.4,-30.2*
COCCNC(=O)C1(C)CCCN(C(=O)c2ccc(-c3ccccc3)cc2)C1 (stereo not given),4.3,-5.1,-1.5,nt,-4.9,-4.8
C[C@H](CO)N1C[C@H](C)[C@H](CN(C)C(=O)Nc2ccc(F)cc2)Oc2ccc(NC(=O)Cc3ccccc3)cc2CC1=O,12.1,-6.0,0.8,1.0,nt,4.4
CC(=O)c1c(C)[nH]c(C(=O)OCC(=O)N(C)c2c(N)n(Cc3ccccc3)c(=O)[nH]c2=O)c1C,142.6*,nt,1.4,11.2,-5.4,0.1
COc1ccc2c3c([nH]c2c1)[C@@H](CO)N(C(=O)Nc1ccc(F)cc1)CC31CCN(CC2CC2)CC1,55.8*,nt,1.8,-3.4,nt,-1.2
CC(C)(C)OC(=O)C[C@@H]1C/C=C\C[C@H](CC(=O)NCCO)C(=O)N2CCC[C@H]2COC1=O,82.6*,6.5,-5.6,-3.8,-7.3,7.2
CNC(=O)c1ccc(NC(=O)CC23CC4CC(CC(C4)C2)C3)cc1,2.0,11.4,-1.5,-14.6,-5.8,-9.6
CCc1ccc(NC(=O)N(CCCN2CCOCC2)Cc2cccs2)cc1,34.4*,12.0,-3.0,-1.5,-5.9,5.3
COc1ccc(S(=O)(=O)N(C)C[C@H]2Oc3ccc(NC(=O)Nc4ccc5c(c4)OCO5)cc3CC(=O)N([C@H](C)CO)C[C@H]2C)cc1,3.6,-3.3,-0.3,1.0,nt,-3.3
CC1(CCc2ccccc2)NC(=O)N(Cc2cc([N+](=O)[O-])cc3c2OCOC3)C1=O (stereo not given),-6.1,2.5,-3.6,-14.2,-0.6,-24.4*
CCC(=O)N1CCN(c2ccc(NC(=O)c3ccc([N+](=O)[O-])o3)cc2Cl)CC1,nt,29.8,-5.2,-5.6,7.5,-3.5
CCOC(=O)c1cnc(SCC(=O)OCC(=O)NC2CCS(=O)(=O)C2)nc1N (stereo not given),18.4,-7.2,0.1,42.5*,-4.3,1.1
C[C@@H](O)C#Cc1ccc([C@H]2[C@@H](CO)N3CCCCN(C(=O)c4ccc(F)cc4)C[C@H]23)cc1,-2.4,5.5,2.0,-1.1,nt,2.8
SMILES,DENV2 CPE,PGC1a acetyl inh,ERAP1 inh,GSIS activator,CaV13 FRET inh,rRNA inh HTS
C[C@@H]1CN([C@H](C)CO)S(=O)(=O)c2ccc(-c3ccncc3)cc2O[C@H]1CN(C)C(=O)C1CCC1,nt,-3.4,nt,5.9,nt,-4.5
COc1ccccc1/C=C(/C(=O)OCC(=O)Nc1ccccc1C)c1ccccc1,10.8,nt,18.4,-7.7,4.0,-21.6*
O=C(C[C@H]1CC[C@H](NC(=O)Nc2ccc(F)cc2)[C@@H](CO)O1)NCc1cccc(F)c1,0.4,15.2,-0.9,10.6,nt,2.1
C=CC(COCc1ccccc1)N(Cc1ccc(OC)cc1)S(=O)(=O)c1ccccc1Br (stereo not given),4.8,-40.2,2.7,14.4,-6.9,18.9
O=C(CN1CCOCC1)NCC[C@@H]1CC[C@H](NC(=O)c2ccc3c(c2)OCO3)[C@@H](CO)O1,22.0*,10.9,-0.5,8.7,nt,2.8
Cc1csc(-c2nc3ccccc3n2C(C(=O)NC(C)(C)C)c2ccccc2)c1 (stereo not given),22.0*,nt,5.0,-27.7,-15.8,-6.5
Oc1ccc(Br)cc1CNc1cccc2cccnc12,0.4,nt,-2.0,-10.0,-20.7,-42.2
COc1ccc(C(CCNCc2ccc(OC(C)C)cc2)C(C)C)cc1 (stereo not given),-26.1,-0.3,-3.0,-26.8,-16.9,-47.7*
CN(C)CCOc1ccc2c(c1)C(=O)C(=Cc1ncc([N+](=O)[O-])n1C)C2,10.9,92.6*,6.8,nt,-8.3,-64.8
Cc1ccccc1-c1cnc2c(c1)C(=O)N([C@@H](C)CO)C[C@H](C)[C@H](CN(C)C(=O)c1ccccc1)O2,-6.1,5.3,nt,9.6,nt,0.6
Cc1ccc(Sc2nc(C)c([N+](=O)[O-])c(C)c2C#N)cc1,28.9*,4.5,-2.8,-6.9,-3.6,-13.1
COc1ccccc1CCNC(=O)c1nc(-c2cccs2)no1,-7.3,-8.9,-3.5,0.9,6.1,-13.1

# Source: PubChem BioAssay
